Data taken from PubChem BioAssay AID1159580 (chemical genetic matrix, 2015).
Values joined by “and” are separate entries in the source; they are usually repeats but may differ in a detail not shown here. Equal entries are not always repeated. Out of some 5,500 compounds screened, about 2,000 (36%) were called active. About 18% were inconclusive and are not listed. Cut-off read from the data, not from the text of the source: active = normalized growth mostly below about 0.91 (no sharp cut-off); inconclusive = no clear call, values can overlap the other calls; inactive = mostly above about 0.92. The list shows a part of the results.

Assay: chemical genetic growth profiling, strain panel (AID 1159580);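 note: tested at 20 µM; growth read once vehicle control cultures reached saturation at 30 °C; 1 = growth at the plate median or of vehicle wells; lower values mean less growth of the strain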
Details: S. cerevisiae deletion strains, growth OD

With `C[C@]12CCC3C(CC[C@H]4CC(=O)CC[C@]34C)C1CCC2=O` (stereo partly specified) the normalized growth (locus YAL021C, strain ccr4, stronger effect = lower value) was 0.737 (active), the normalized growth (locus YAL026C, strain drs2, stronger effect = lower value) was 0.949 (inactive) and the normalized growth (locus YAL030W, strain snc1, stronger effect = lower value) was 0.938 (inactive). For the same molecule, the normalized growth (locus YBL061C, strain skt5, stronger effect = lower value) was 0.987 (inactive), the normalized growth (locus YBR009C, strain hhf1, stronger effect = lower value) was 0.79 (active) and the normalized growth (locus YBR021W, strain FUR4, stronger effect = lower value) was 0.781 (active). For the same molecule, the normalized growth (locus YBR023C, strain chs3, stronger effect = lower value) was 0.942 (inactive), the normalized growth (locus YBR171W, strain sec66, stronger effect = lower value) was 1 (inactive) and the normalized growth (locus YBR229C, strain ROT2, stronger effect = lower value) was 0.964 (inactive). For the same molecule, the normalized growth (locus YBR231C, strain swc5, stronger effect = lower value) was 0.999 (inactive), the normalized growth (locus YBR279W, strain paf1, stronger effect = lower value) was 0.983 (inactive) and the normalized growth (locus YCL011C, strain gbp2, stronger effect = lower value) was 0.86 (active). For the same molecule, the normalized growth (locus YCL016C, strain dcc1, stronger effect = lower value) was 0.94 (inactive), the normalized growth (locus YCL029C, strain bik1, stronger effect = lower value) was 0.948 (inactive) and the normalized growth (locus YCL069W, strain vba3, stronger effect = lower value) was 0.979 (inactive). The normalized growth (locus YCR088W, strain abp1, stronger effect = lower value) was 1.03 (inactive), the normalized growth (locus YDL005C, strain med2, stronger effect = lower value) was 1.03 (inactive) and the normalized growth (locus YDL035C, strain GPR1, stronger effect = lower value) was 0.787 (active). The normalized growth (locus YDL040C, strain nat1, stronger effect = lower value) was 1.03 (inactive), the normalized growth (locus YDL074C, strain BRE1, stronger effect = lower value) was 0.795 (inactive) and the normalized growth (locus YDL101C, strain DUN1, stronger effect = lower value) was 0.978 (inactive). The normalized growth (locus YDL185W, strain tfp1, stronger effect = lower value) was 0.932 (inactive), the normalized growth (locus YDL192W, strain arf1, stronger effect = lower value) was 0.866 (active) and the normalized growth (locus YDR001C, strain nth1, stronger effect = lower value) was 1.03 (inactive). For the same molecule, the normalized growth (locus YDR069C, strain doa4, stronger effect = lower value) was 0.942 (inactive), the normalized growth (locus YDR101C, strain arx1, stronger effect = lower value) was 0.947 (inactive) and the normalized growth (locus YDR137W, strain rgp1, stronger effect = lower value) was 0.549 (active). The normalized growth (locus YDR150W, strain NUM1, stronger effect = lower value) was 1.01 (inactive), the normalized growth (locus YDR159W, strain sac3, stronger effect = lower value) was 0.799 (active) and the normalized growth (locus YDR162C, strain NBP2, stronger effect = lower value) was 0.408 (active). For the same molecule, the normalized growth (locus YDR195W, strain ref2) was 1.28 [resistant] (active), the normalized growth (locus YDR297W, strain sur2, stronger effect = lower value) was 0.939 (inactive) and the normalized growth (locus YDR318W, strain mcm21, stronger effect = lower value) was 0.895 (active). The normalized growth (locus YDR334W, strain swr1, stronger effect = lower value) was 1.05 (inactive), the normalized growth (locus YDR335W, strain msn5, stronger effect = lower value) was 0.932 (inactive) and the normalized growth (locus YDR388W, stronger effect = lower value) was 0.86 (active). The normalized growth (locus YDR392W, strain spt3, stronger effect = lower value) was 0.495 (active), the normalized growth (locus YDR502C, strain sam2, stronger effect = lower value) was 0.835 (active) and the normalized growth (locus YEL003W, strain gim4, stronger effect = lower value) was 0.774 (active). The normalized growth (locus YEL037C, strain rad23, stronger effect = lower value) was 1.01 (inactive), the normalized growth (locus YEL061C, strain CIN8 (second series), stronger effect = lower value) was 1.01 (inactive) and the normalized growth (locus YEL061C, strain CIN8, stronger effect = lower value) was 0.994 (inactive). For the same molecule, the normalized growth (locus YER015W, strain faa2, stronger effect = lower value) was 0.985 (inactive), the normalized growth (locus YER016W, strain bim1, stronger effect = lower value) was 0.998 (inactive) and the normalized growth (locus YER110C, stronger effect = lower value) was 0.958 (inactive). The normalized growth (locus YER111C, strain swi4, stronger effect = lower value) was 0.998 (inactive), the normalized growth (locus YER155C, strain BEM2 (second series), stronger effect = lower value) was 0.753 (active) and the normalized growth (locus YER155C, strain BEM2, stronger effect = lower value) was 1.04 (inactive). For the same molecule, the normalized growth (locus YER167W, strain BCK2, stronger effect = lower value) was 0.966 (inactive), the normalized growth (locus YFR010W, strain ubp6, stronger effect = lower value) was 0.973 (inactive) and the normalized growth (locus YGL078C, strain dbp3, stronger effect = lower value) was 0.943 (inactive). For the same molecule, the normalized growth (locus YGL086W, strain mad1, stronger effect = lower value) was 0.971 (inactive), the normalized growth (locus YGL167C, strain pmr1, stronger effect = lower value) was 1.02 (inactive) and the normalized growth (locus YGL173C, strain kem1, stronger effect = lower value) was 0.821 (active). For the same molecule, the normalized growth (locus YGL227W, strain vid30, stronger effect = lower value) was 1.08 (inactive), the normalized growth (locus YGL240W, strain doc1, stronger effect = lower value) was 0.768 (active) and the normalized growth (locus YGL248W, strain PDE1, stronger effect = lower value) was 0.912 (inactive). For the same molecule, the normalized growth (locus YGL253W, strain hxk2, stronger effect = lower value) was 0.92 (inactive), the normalized growth (locus YGR135W, strain pre9, stronger effect = lower value) was 0.856 (active) and the normalized growth (locus YGR252W, strain gcn5, stronger effect = lower value) was 0.692 (active). For the same molecule, the normalized growth (locus YHR013C, strain ard1, stronger effect = lower value) was 0.978 (inactive), the normalized growth (locus YHR027C, strain rpn1, stronger effect = lower value) was 0.985 (inactive) and the normalized growth (locus YHR030C, strain SLT2, stronger effect = lower value) was 0.974 (inactive) and 0.898 (inactive). The normalized growth (locus YHR079C, strain IRE1 (second series), stronger effect = lower value) was 0.991 (inactive), the normalized growth (locus YHR079C, strain IRE1, stronger effect = lower value) was 0.901 (inactive) and the normalized growth (locus YHR094C, strain hxt1, stronger effect = lower value) was 0.997 (inactive). For the same molecule, the normalized growth (locus YHR129C, strain ARP1, stronger effect = lower value) was 0.96 (inactive), the normalized growth (locus YHR142W, strain chs7, stronger effect = lower value) was 0.803 (active) and the normalized growth (locus YHR200W, strain rpn10, stronger effect = lower value) was 0.928 (inactive). For the same molecule, the normalized growth (locus YIL066C, strain RNR3, stronger effect = lower value) was 0.795 (active), the normalized growth (locus YIL073C, strain SPO22, stronger effect = lower value) was 0.782 (inactive) and the normalized growth (locus YIL125W, strain kgd1, stronger effect = lower value) was 0.989 (inactive). For the same molecule, the normalized growth (locus YIR030C, strain dcg1, stronger effect = lower value) was 0.976 (inactive), the normalized growth (locus YJL092W, strain hpr5, stronger effect = lower value) was 0.978 (inactive) and the normalized growth (locus YJL095W, strain BCK1 (second series), stronger effect = lower value) was 0.632 (active). For the same molecule, the normalized growth (locus YJL095W, strain BCK1, stronger effect = lower value) was 0.743 (active) and 0.898 (inactive), the normalized growth (locus YJL115W, strain asf1, stronger effect = lower value) was 1.01 (inactive) and the normalized growth (locus YJL129C, strain trk1, stronger effect = lower value) was 0.851 (active). The normalized growth (locus YJL134W, strain LCB3, stronger effect = lower value) was 1.01 (inactive), the normalized growth (locus YJL154C, strain vps35, stronger effect = lower value) was 1.03 (inactive) and the normalized growth (locus YJL164C, strain tpk1, stronger effect = lower value) was 0.847 (active). For the same molecule, the normalized growth (locus YJL166W, strain qcr8, stronger effect = lower value) was 0.815 (active), the normalized growth (locus YJL168C, strain set2, stronger effect = lower value) was 1 (inactive) and the normalized growth (locus YJL187C, strain SWE1 (second series), stronger effect = lower value) was 0.92 (inactive). The normalized growth (locus YJL187C, strain SWE1, stronger effect = lower value) was 0.923 (active) and the normalized growth (locus YJR043C, strain POL32, stronger effect = lower value) was 0.883 (inactive).
